Test results reported in PubChem BioAssay (Tox21).
Records with an inconclusive call do not appear. Entries that show only a call come without a potency. Calls of active or inactive are those of the source. Calls follow the shape of the dose curve; as a rule, active = well fitted activation curve with a large enough effect in the repeat runs; inconclusive = weak or mixed curves; inactive = flat fitted curve, though single readings scatter.
Potency is read from the fitted curve at half-maximal effect.

Test: A CellTox Green Cytotoxicity Assay to monitor cytotoxicity in HEK293 cells - 16 hour (AID 1224888); also: nearly all actives have a fitted effect of over 35% in size
Details: CellTox Green fluorescence; series mostly up to 76.8 µM
Source text: National Center for Advancing Translational Sciences [NCATS]
NIH Chemical Genomics Center [NCGC]
U.S. Environmental Protection Agency [EPA]
National Institutes of Environmental Health Sciences [NIEHS]
National Toxicology Program [NTP]
Cell-based models are critical for drug discovery. Determining the natural cytotoxic effects resulting from test compounds is an essential research activity. A CellTox Green Cytotoxicity Assay to monitor cytotoxicity in real time of continues cell culture during 40 hours of the compound treatment was used to screen Tox21 10K library compounds in Hek293 cells. CellTox Green Cytotoxicity Assay is a nonlytic, homogeneous, biofluorescent method to measure cytotoxicity in cell culture after experimental manipulation. The assay system uses a proprietary asymmetric cyanine dye that is excluded from viable cells but preferentially stains the dead cell's DNA. […] Viable cells produce no appreciable increases in fluorescence. Therefore, the fluorescence signal produced by the binding interaction with dead cell DNA is proportional to cytotoxicity.
The mixture of Hek293 cell suspension and reagents were dispensed at 600cells/6 ul/well in 1536-well tissue culture treated black solid bottom plates using a Multidrop dispenser. After the assay plates were incubated at a 37 C/5% CO2 incubator for 5 hours, 23 nL of compounds dissolved in DMSO, positive and negative controls was transferred to the assay plate by a pintool work station. The plates were incubated at 37 C for 40 hours. The fluorescence intensity were measured at 0h, 8h, 16h, 24h, 32h and 40h time points using ViewLux plate reader during compound treatment.
For `c1ccc(P(c2ccccc2)c2ccccc2)cc1`, the Potency was “inactive”. With `CCOP(=S)(OCC)O/N=C(\C#N)c1ccccc1` the Potency was “inactive”. In the case of `CCC(C)(c1ccc(O)cc1)c1ccc(O)cc1`, the Potency is reported as “inactive”. In the case of `CCCCN(CCCC)N=O`, the Potency is reported as “inactive”. With `CCCCNC(=O)n1c(NC(=O)OC)nc2ccccc21` the Potency was “inactive”. With `CC(C)NC(C)C` the Potency was “inactive”. With `O=[N+]([O-])c1cccc2ccccc12` the Potency was “inactive”. For `Nc1ccc(Cl)cc1N`, the Potency was 24.5 µM (active). With `CCCCOCCOP(=O)(OCCOCCCC)OCCOCCCC` the Potency was “inactive”. In the case of `c1ccc(N=Nc2ccccc2)cc1`, the Potency is reported as “inactive”. For `CC(C)c1ccc(CO)cc1`, the Potency was “inactive”. In the case of `O=C(O)CC[N+](=O)[O-]`, the Potency is reported as “inactive”. In the case of `COc1ccc(C(CN(C)C)C2(O)CCCCC2)cc1` (stereo not given), the Potency is reported as “inactive”. In the case of `CNC(=O)N(C)c1nnc(C(C)(C)C)s1`, the Potency is reported as “inactive”. With `CCOCN(C(=O)CCl)c1c(C)cccc1CC` the Potency was “inactive”. In the case of `C=C(C)[C@H]1Cc2c(ccc3c2O[C@@H]2COc4cc(OC)c(OC)cc4[C@@H]2C3=O)O1`, the Potency is reported as “inactive”. In the case of `Cc1cccc(N)c1N`, the Potency is reported as “inactive”. For `Nc1cccnc1`, the Potency was “inactive”. For `Nc1ccc(-c2ccccc2)cc1`, the Potency was “inactive”. For `Nc1ccc(-c2ccc(N)c(N)c2)cc1N`, the Potency was “inactive”. For `Cc1cc(C)cc(C)c1`, the Potency was “inactive”. In the case of `O=P(O)(O)CCCl`, the Potency is reported as “inactive”. For `CCC(CC)Nc1c([N+](=O)[O-])cc(C)c(C)c1[N+](=O)[O-]`, the Potency was “inactive”. With `O=C(O)C(F)(F)C(F)(F)C(F)(F)C(F)(F)C(F)(F)C(F)(F)C(F)(F)F` the Potency was “inactive”. In the case of `N[C@@H](Cc1ccc(N(CCCl)CCCl)cc1)C(=O)O`, the Potency is reported as “inactive”. In the case of `Cc1c(COC(=O)[C@@H]2[C@H](/C=C(\Cl)C(F)(F)F)C2(C)C)cccc1-c1ccccc1`, the Potency is reported as “inactive”. In the case of `CCN(CC)C(=O)SCc1ccc(Cl)cc1`, the Potency is reported as “inactive”. In the case of `c1cc(OCC2CO2)ccc1Cc1ccc(OCC2CO2)cc1` (stereo not given), the Potency is reported as “inactive”. With `Cc1ccc2c(c1N)C(=O)c1ccccc1C2=O` the Potency was “inactive”. For `Oc1ccc(-c2ccccc2)cc1`, the Potency was “inactive”. For `CCOc1cc(Oc2ccc(C(F)(F)F)cc2Cl)ccc1[N+](=O)[O-]`, the Potency was “inactive”. With `O=C(CCl)c1ccccc1` the Potency was “inactive”. In the case of `C=CCN(CC=C)C(=O)C(Cl)Cl`, the Potency is reported as “inactive”. With `CC(C)(OOC(C)(C)c1ccccc1)c1ccccc1` the Potency was 43.6 µM (active). With `CCOc1cc(C=O)ccc1O` the Potency was “inactive”. For `O=P(Oc1ccccc1)(Oc1ccccc1)Oc1ccccc1`, the Potency was “inactive”. In the case of `CCN(CC)C(=O)/C(Cl)=C(\C)OP(=O)(OC)OC`, the Potency is reported as “inactive”. For `N#CC(Br)Br`, the Potency was “inactive”. For `C=C(C)C(=O)OCC1CO1` (stereo not given), the Potency was “inactive”. In the case of `Brc1ccc(Oc2cc(Br)c(Br)cc2Br)c(Br)c1`, the Potency is reported as “inactive”.
